Measured values as given in PubChem BioAssay AID504832 (National Center for Advancing Translational Sciences (NCATS), 2011).
About 18,000 (5.8%) of roughly 310,000 compounds were called active. Not shown: some 22% with an inconclusive outcome. The sample holds actives, similar compounds and a random draw of the others, so the mix is not that of the screen. Unmarked numbers belong to inactive results. The call rests on the fitted dose curve; in most records, active means well fitted inhibition curve with a large enough effect; inconclusive means small, poorly fitted or top-dose-only effect, or another doubt; inactive means no such curve, though single readings can be large or run the other way.
On the % scale 0 is the no-effect control and ±100 the full control effect; potency means the concentration at half of the fitted maximal effect.

Assay: Primary qHTS for delayed death inhibitors of the malarial parasite plastid, 48 hour incubation
Settings: P. falciparum luciferase growth in erythrocytes; series mostly up to 28.7 µM; activity change, negative = inhibition: at the top concentration
Text: The goal of this screen is to discover new antimalarial compounds that act by inhibiting the development of the apicoplast in the malarial parasite Plasmodium falciparum. The biochemical processes that make this organelle essential for erythrocytic stage parasites are not well understood. However, antibiotics such as azithromycin and tetracycline, which target the apicoplast translational machinery, have a potent antimalarial effect.
We have developed a cell-based assay that measures parasite growth based on the expression of an integrated copy of a firefly luciferase reporter. To detect small molecules that cause this "delayed death" phenotype, erythrocytes infected with the luciferase-expressing parasites were incubated with compounds for either one or two generations, corresponding to 48 and 96 hours, respectively. Compounds that inhibit parasite growth in the second generation, but not the first, should be enriched in antimalarials that target the apicoplast. Growth inhibition is detected by a decrease in luciferase activity.
Assay Provider: David Fidock and Eric Ekland, Columbia University
Keywords: NIH Roadmap, MLPCN, MLI, MLSMR, qHTS, NCGC, qHTS, malaria, luciferase, viability
Four microliters of culture medium (RPMI 1640 with 0.5% w/v Albumax (GIBCO), 24 mM sodium bicarbonate and 10 ug/mL gentamycin) were dispensed by a Multi-drop Combi into white solid 1536-well plates (Grenier) and 23 nL compound was added by a pin tool. Four microliters of infected erythrocytes (2% hematocrit, 0.1% parasitemia final concentration) in culture medium were dispensed and the plates incubated for 48 hours at 37 C in 5% CO2. Two microliters of luciferase detection reagent was added and luminescence was detected by a ViewLux (PerkinElmer) reader.
In the case of `Cc1cnc(C(=O)Oc2cccc(Cl)c2Cl)cn1`, the “activity change, negative = inhibition” value was 59.4%.
For `CCN(CC)S(=O)(=O)c1ccc(-c2cn3ccc(C)cc3n2)cc1`, the “activity change, negative = inhibition” value was 171%.
For `CCc1nnc(NC(=O)CSc2nc3ccccc3c(=O)n2CCCOC)s1`, the “activity change, negative = inhibition” value was -14.1%.
For `CCCn1c(N)c(N(CCOC)C(=O)C2CCCC2)c(=O)[nH]c1=O`, the “activity change, negative = inhibition” value was -0.556%.
For `O=[N+]([O-])c1cc(C(F)(F)F)ccc1NCCc1ccncc1`, the “activity change, negative = inhibition” value was -26%.
With `O=S(=O)(c1cccs1)N1CCN(CCOc2ccccc2)CC1` the “activity change, negative = inhibition” value was -21.8%.
In the case of `O=C(Nn1cnnc1)c1cc(Cl)ccc1Cl`, the “activity change, negative = inhibition” value was 2.15%.
In the case of `COc1ccccc1-n1c(C)nc2cc(C(=O)NCc3ccc4c(c3)OCO4)ccc21`, the “activity change, negative = inhibition” value was 14.5%.
For `COc1ccc(-c2cn[nH]c2-c2ccc(OC)cc2)cc1`, the “activity change, negative = inhibition” value was 8.51%.
For `OC(CNCC1CCCO1)Cn1c2ccc(Br)cc2c2cc(Br)ccc21` (configuration not stated), the Potency was 0.586 µM (active).
`CCCCCCC(O)(CCN1CCCCC1)c1ccccc1` (configuration not stated) gave an activity change, negative = inhibition of 11.4% [at 0.00184 µM].
With `CC1CCN(C(=O)/C(=C\c2ccccc2)NC(=O)c2ccccc2)CC1` the “activity change, negative = inhibition” value was 0.253%.
With `CCCN(CC(=O)Nc1ccccc1C)C(=O)c1cc(=O)[nH]c2ccccc12` the “activity change, negative = inhibition” value was 17.1%.
With `O=C(CCCC(=O)N1CCN(c2cccc(Cl)c2)CC1)c1ccccc1` the “activity change, negative = inhibition” value was -4.33%.
With `Cc1cccc(-c2nnc(SCC(=O)O)n2Cc2ccccc2)c1` the “activity change, negative = inhibition” value was 9.98%.
For `COC(=O)c1c(NC(=O)C(=O)N2CCCCC2)sc2c1CC(C)(C)OC2`, the “activity change, negative = inhibition” value was -25.4%.
In the case of `CC(C)c1ccc(/C=C/C(=O)NCCCN2CCOCC2)cc1`, the “activity change, negative = inhibition” value was 5.73%.
For `CCOC(=O)c1c(NC(=O)CSc2nnc(C)c(=O)[nH]2)sc2c1CCC2`, the “activity change, negative = inhibition” value was 2.76%.
With `Cc1nnc(SCC(=O)N2CCc3ccccc3C2)s1` the “activity change, negative = inhibition” value was 16.2%.
With `O=C(NCCCn1ccnc1)Nc1ccc(Cl)cc1Cl` the “activity change, negative = inhibition” value was -10.3%.
For `COc1ccccc1CN1CCN(C(c2ccccc2)c2ccccc2)CC1`, the Potency was 13.1 µM (active).
In the case of `Cc1cccc(NC(=O)c2sc3nc(N4CCOCC4)c4c(c3c2N)CCCC4)c1`, the “activity change, negative = inhibition” value was 24.7%.
With `COc1ccc2c(c1)C(NS(=O)(=O)OCC(Cl)(Cl)Cl)CCC2` (configuration not stated) the “activity change, negative = inhibition” value was 2.43%.
For `O=C1CCCC2=C1C(c1ccccc1)n1c(s/c(=C/c3cccc(F)c3)c1=O)=N2` (configuration not stated), the “activity change, negative = inhibition” value was 3.37%.
In the case of `Cc1ccc(S(=O)Cc2ccc(C(=O)N3CCN(C4CCCCC4)CC3)o2)cc1` (configuration not stated), the “activity change, negative = inhibition” value was 8.56%.
In the case of `CC(C)C[C@H](NC(=O)C1CC(=O)N(c2ccc3c(c2)OCCO3)C1)C(=O)NC1CCCC1` (some centres not stated), the “activity change, negative = inhibition” value was -6.29%.
With `S=C(NCC1CCCO1)N1CCN(c2ccc(Cl)c(Cl)c2)CC1` (configuration not stated) the “activity change, negative = inhibition” value was -30.4%.
For `CCN(CC)c1ccc(/C=N/Nc2nc(C)cc(C)n2)c(O)c1`, the Potency was 7.38 µM (active).
With `O=C(CSc1ccc(-c2cccs2)nn1)Nc1ccccc1F` the “activity change, negative = inhibition” value was 26%.
In the case of `Cc1ccc(NS(=O)(=O)c2ccc(-c3coc(C)n3)cc2)c(C)c1`, the “activity change, negative = inhibition” value was 32.4%.
With `COCCNC(=O)c1ccc2c(c1)ncn2-c1ccc(C)c(Cl)c1` the “activity change, negative = inhibition” value was -9.91%.
In the case of `COC(=O)c1ccc(NC(=O)CSc2nnc(C3CC3)n2C)cc1`, the “activity change, negative = inhibition” value was -5.32%.
For `O=C1c2ccccc2C(=O)N1c1cccc2ccccc12`, the “activity change, negative = inhibition” value was -4.37%.
With `COc1ccc(NC(=O)CNC(=O)Cc2ccccc2)cc1OC` the “activity change, negative = inhibition” value was 27%.
In the case of `COc1ccc(C)cc1N(C)C(=O)c1coc(=O)c2ccccc12`, the “activity change, negative = inhibition” value was -11.7%.
In the case of `Cc1sc2ncnc(N3CCC(C(=O)Nc4nc5ccc(Cl)cc5s4)CC3)c2c1C`, the “activity change, negative = inhibition” value was 29.9%.
With `CC1CN(C(=S)Nc2ccccc2F)CC(C)O1` (configuration not stated) the “activity change, negative = inhibition” value was -5.26%.
For `CCCCOc1ccc(N(CC(=O)NCC2CCCO2)C(=O)CCC(=O)Nc2cc(C)ccn2)cc1` (configuration not stated), the Potency was 9.28 µM (active).
With `CCCCC(=O)Nc1nc(C)c(-c2csc(Nc3ccc(Cl)cc3)n2)s1` the Potency was 4.65 µM (active).
For `Cc1ccnc(N2CCCC(C(=O)NC3CC3)C2)n1` (configuration not stated), the “activity change, negative = inhibition” value was -1.35%.
With `COCCNc1nnc(SCC(=O)NNC(=O)c2ccco2)s1` the “activity change, negative = inhibition” value was -15%.
With `CCOc1ccc(NC(=O)c2ccc(NC(=O)C3CCCO3)cc2)cc1` (configuration not stated) the “activity change, negative = inhibition” value was 11.7%.
With `Cc1ccc2c(CN3CCN(S(=O)(=O)c4ccccc4C(F)(F)F)CC3)cc(=O)oc2c1` the Potency was 11.7 µM (active).
In the case of `COCCn1c(SCC(=O)N2CCCCCC2)nc2c(c1=O)SCC2`, the “activity change, negative = inhibition” value was -12.2%.
In the case of `COc1ccc(NS(=O)(=O)c2cc(NC(=O)C3CCCCC3)ccc2N2CCOCC2)cc1`, the Potency was 10.4 µM (active).
For `O=C(NCCN1CCN(Cc2ccccc2)CC1)c1cc2c(=O)[nH]c3ccccc3c2s1`, the Potency was 10.4 µM (active).
For `COc1cc(/C=N/NC(=O)c2ccc(N3CCCC3=O)cc2)ccc1O`, the “activity change, negative = inhibition” value was 45.3%.
With `COc1cccc(N2CCN(c3ccc4nnc(CCC(=O)N5CCN(C)CC5)n4n3)CC2)c1` the “activity change, negative = inhibition” value was -14%.
With `CC(C)Oc1ccc(S(=O)(=O)N2CCOCC2)cc1NC(=O)C1CSC2(C)CCC(=O)N12` (configuration not stated) the Potency was 9.28 µM (active).
For `Cc1cc(/C=N/NC(=O)c2cccnc2)c(C)n1CC(C)C`, the “activity change, negative = inhibition” value was 57.6%.
In the case of `Cc1ccc(C)c(OCCC(=O)OCC(=O)NC(=O)NCc2ccccc2)c1`, the “activity change, negative = inhibition” value was -8.03%.
With `COc1ccc(C(C)NC(=O)C2CCCC2)cc1` (configuration not stated) the “activity change, negative = inhibition” value was 3.5%.
